Most compounds without a hit are left out; they make up all but 1.3% or so of the library.
Rango-impB inh: inhibitors of Rango-importin beta complex formation; AID 540263; actives 0.031% (n = 340,000); Potency, µM (top dose mostly 92.2 µM), without a hit: at the top dose inhibition of complex formation; Rango CFP/YFP FRET sensor + importin beta, 45 min;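 further: potency means the concentration at half of the fitted maximal effect; 0% = DMSO wells and 100% = buffer wells lacking importin beta; nearly all actives have a fitted effect of over 15% in size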
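Inhibition scored from the CFP 486 nm/YFP 530 nm FRET ratio 45 min after adding 0.125 microM importin beta to 50 nM Rango biosensor preincubated 5 min with compound (room temperature, PBS with DTT, Tween-20, BSA). No-importin wells as positive control.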
Rango release inh: prevents RanGTP from dissociating the Rango-importin beta complex; actives 0.071% (n = 340,000); O95149+P62826; Potency, µM (highest dose often 46.1 µM), inactives show at the top dose activity change, negative = inhibition; Biochemical FRET Rango-importin beta, RanGTP-induced dissociation; further: potency means the concentration at half of the fitted maximal effect; % of control where 0% means no effect; nearly all actives have a fitted effect of over 45% in size
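Two FRET readings bracket the reaction: one 5 min after compound meets Rango–importin beta, another 45 min after RanGTP-RCC1 (0.6 uM Ran, 0.2 uM RCC1, 2 mM GTP) is added. Only the second defines inhibition.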
hERG WT inh: inhibitors of human wildtype KCNH2 potassium channel; AID 720551; actives 0.37% (n = 340,000); Q12809; U2OS, BacMam KCNH2, thallium flux FluxOr; active compounds read low; activity change, % at 1.84 µM;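 active means maximum activity change below -70%; inconclusive means maximum activity change between -70% and -50%; inactive means maximum activity change above -50%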; further: on the % scale 0 is the no-effect control and ±100 the full control effect
Target sequence (Q12809 whole entry, looked up): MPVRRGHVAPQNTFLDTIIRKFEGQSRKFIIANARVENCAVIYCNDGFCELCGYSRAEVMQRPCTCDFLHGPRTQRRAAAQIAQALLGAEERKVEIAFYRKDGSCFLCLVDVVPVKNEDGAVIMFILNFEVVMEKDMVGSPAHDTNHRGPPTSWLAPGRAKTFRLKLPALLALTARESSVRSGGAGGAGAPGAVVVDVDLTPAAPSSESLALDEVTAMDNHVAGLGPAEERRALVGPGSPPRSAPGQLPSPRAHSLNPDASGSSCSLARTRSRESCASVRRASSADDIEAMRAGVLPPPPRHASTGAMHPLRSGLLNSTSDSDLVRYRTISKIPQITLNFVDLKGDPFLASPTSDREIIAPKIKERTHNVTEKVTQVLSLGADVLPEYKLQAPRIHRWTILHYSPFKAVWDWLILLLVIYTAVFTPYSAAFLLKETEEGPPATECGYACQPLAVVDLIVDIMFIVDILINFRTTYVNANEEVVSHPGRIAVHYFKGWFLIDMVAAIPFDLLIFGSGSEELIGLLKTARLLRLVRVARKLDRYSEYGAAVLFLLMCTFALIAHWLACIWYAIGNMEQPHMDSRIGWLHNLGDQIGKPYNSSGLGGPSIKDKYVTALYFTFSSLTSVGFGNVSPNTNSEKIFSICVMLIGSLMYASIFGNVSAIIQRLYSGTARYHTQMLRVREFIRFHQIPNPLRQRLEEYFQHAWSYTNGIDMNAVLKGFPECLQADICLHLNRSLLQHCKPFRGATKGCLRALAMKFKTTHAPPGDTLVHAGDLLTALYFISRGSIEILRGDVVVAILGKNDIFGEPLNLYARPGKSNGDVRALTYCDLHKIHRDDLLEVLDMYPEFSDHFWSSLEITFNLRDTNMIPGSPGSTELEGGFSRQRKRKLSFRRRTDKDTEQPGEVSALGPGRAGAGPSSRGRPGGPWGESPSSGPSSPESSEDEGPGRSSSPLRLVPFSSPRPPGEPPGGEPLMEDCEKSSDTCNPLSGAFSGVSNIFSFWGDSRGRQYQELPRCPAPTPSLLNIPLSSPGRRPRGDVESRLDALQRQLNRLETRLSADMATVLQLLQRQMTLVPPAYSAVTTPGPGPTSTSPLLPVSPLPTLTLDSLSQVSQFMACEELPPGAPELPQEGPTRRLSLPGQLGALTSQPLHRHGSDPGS
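U2OS cells were transduced with wild-type KCNH2 virus (2.03 x 10^8 / mL) for 4 h at room temperature, then cultured overnight at 37 C. Thallium flux was read with FluxOr dye. Rate constants were normalized to DMSO controls.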
KCNH2 3.1 block: inhibitors of human KCNH2 3.1 potassium channel isoform; U2OS KCNH2 3.1, thallium flux FluxOr; active compounds read low; activity change, % (tested at about 1.8 µM); AID 720553; actives 0.95% (n = 340,000);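 active means maximum activity change below -70%; inconclusive means maximum activity change from -70% to -50%; inactive means maximum activity change above -50%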;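 further: thallium influx rate constant from kinetic fluorescence after stimulation buffer; on the % scale 0 is the no-effect control and ±100 the full control effect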
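We transduce U2OS cells with the mutant 3.1 virus, culture them overnight, load FluxOr with Red40 quencher for 45 min, then add stimulation buffer and read kinetically for 2 min to derive a normalized rate constant.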
Starred values were filed as active, the others as inactive; ? = inconclusive; · = not tested or not shown. Unless noted, the call rests on the fitted dose curve.

SMILES	Rango-impB inh	Rango release inh	hERG WT inh	KCNH2 3.1 block
Nc1c(N(CCC2=CCCCC2)C(=O)c2ccco2)c(=O)[nH]c(=O)n1Cc1ccccc1	0.6%	13.2%	1.9	-17.7
COc1ccccc1Cn1c(=S)[nH]c2cc(C(=O)N3CC(C)CC(C)C3)ccc2c1=O (centres undefined)	·	·	4.0	8.4
CCN(C[C@H]1N[C@@](CC)(C(=O)OC)[C@H]2C(=O)N(C)C(=O)[C@@H]12)S(=O)(=O)c1ccccc1	-1.1%	-10.9%	-0.8	4.9
CCOC(OCC)c1nc(N)[nH]c(=O)c1CCCCc1ccccc1	-1.2%	-1.7%	1.2	3.5
CC(C)N(C(=O)COC(=O)c1cccc(N(C)C)c1)c1ccccc1	-0.2%	-13.2%	6.5	1.0
CC(=O)N(C)c1ccc(OCC(O)Cn2c3ccc(Cl)cc3c3cc(Cl)ccc32)cc1 (centres undefined)	0.1%	7.5%	-75.5*	-29.1
COc1ccc(CC2(CO)CCN(Cc3ccc(NC(C)=O)cc3)CC2)cc1	5.9%	-8.3%	-1.8	-22.9
COc1ccc(C(CNC(=O)c2cccc(NS(=O)(=O)c3ccccc3)c2)N2CCCC2)cc1 (centres undefined)	-0.7%	1.1%	-0.6	9.6
O=C(c1ccc2nccnc2c1)N1CCN(Cc2ccc3c(c2)OCO3)CC1	1.9%	1.1%	-3.2	-87.3*
Cc1ccc(NC(=O)Nc2ncccc2C)cc1	-5.5%	5.9%	-4.0	-15.2
O=c1c(Cl)c(Nc2cccc(Cl)c2)cnn1-c1nc2ccccc2s1	?	?	-10.0	-106.1*
COCCN(C(=O)c1oc2ccccc2c1COC)c1c(N)n(CC(C)C)c(=O)[nH]c1=O	0.4%	-14.7%	-1.2	-5.2
CCc1ccc(CNc2ccc3c(c2)ncn3C(C)(C)C)cc1	5.1%	-2.1%	·	·
COc1ccccc1NC(=O)c1ccccc1N(Cc1ccccc1)S(C)(=O)=O	-0.8%	-19.5%	-214.7*	14.2
COc1ccc(CC2(CO)CCN(Cc3ccc(OC(F)(F)F)cc3)CC2)cc1	-1.8%	-6.8%	?	-81.3*
O=C(O)c1ccc2c3c(cccc13)C(=O)N(c1ccccc1)C2=O	2.0%	-17.4%	-0.7	-103.7*
Clc1cccc(Cl)c1C1Nc2cccc3cccc(c23)N1	-2.9%	-15.3%	-5.7	-96.6*
O=C(CN1C(=O)COc2ccc(S(=O)(=O)N3CCCC3)cc21)N1CCCC1	0.2%	7.1%	5.7	10.2
CCCOc1ccc(CCc2n[nH]c(=S)n2-c2ccccc2)cc1	3.1%	-0.4%	-3.5	-73.7*
CC[C@]12c3[nH]c4ccc(Cl)cc4c3CCN1C(=O)[C@@H](CC(=O)NC/C=C(\C)CCC=C(C)C)C[C@@H]2C(=O)N1CCN(C(=O)c2ccco2)CC1	-0.9%	-2.7%	-5.2	·
Cc1ccc(S(=O)(=O)Nc2cccc(C(=O)NCC3(N4CCCCC4)CCCCC3)c2)cc1F	0.5%	-4.4%	4.1	-78.3*
Cc1cc(CNC(=O)C2CCC(=O)N(CCc3cccc(F)c3)C2)nn1C (centres undefined)	-0.4%	-8.1%	-5.2	2.7
CCOC(=O)CNC(=O)c1cc(-c2ccccn2)nc2c(C)c(Cl)ccc12	-1.9%	7.6%	-0.5	-167.7*
Cc1ccc(S(=O)(=O)NCC(C)n2cncn2)cc1C (centres undefined)	0.0%	-13.1%	-8.6	5.9
COc1ccc(-c2ccnc3nc(-n4cccc4)nn23)cc1	-0.1%	4.8%	-0.2	13.8
SMILES	Rango-impB inh	Rango release inh	hERG WT inh	KCNH2 3.1 block
O=C(CCCN1CCC(C(=O)c2ccc(F)cc2)CC1)c1ccc(F)cc1	-4.0%	0.5%	-74.1*	-103.3*
COc1cccc(CN2CC(C(=O)NCCCc3ccc(C)cc3)CCC2=O)c1 (centres undefined)	2.6%	-12.0%	7.1	-86.0*
NNC(=O)c1cccn(Cc2ccc(Cl)cc2Cl)c1=O	-0.5%	0.5%	-87.7*	-6.3
COCCn1c(SCC(=O)NCc2ccc3c(c2)OCO3)nnc1-c1c[nH]c2ccccc12	-2.7%	-14.5%	-149.2*	-215.3*
Cc1ccc(C2NC(=O)c3ccccc3N2)c(C)c1 (centres undefined)	4.1%	9.6%	35.6	·
COc1cccc(CN2CC(C(=O)NCCCc3ccncc3)CCC2=O)c1 (centres undefined)	3.2%	3.2%	-7.2	-3.5
O=C(Nc1ccc(S(=O)(=O)Nc2ncccn2)cc1)c1ccccc1Br	-0.5%	-3.4%	4.3	19.9
CCCCN(CC)CCCNC(=O)c1cn(CC)c2ccc(S(=O)(=O)N3CCc4ccccc4C3)cc2c1=O	3.1%	-23.7%	0.8	-20.4
CCc1ccc(CN2CCC(n3nccc3NC(=O)C3CCCC3)CC2)cc1	-0.3%	13.8%	-30.5	-75.1*
O=C(O)c1ccc(C[n+]2c(-c3ccccc3)csc2Nc2ccccc2)cc1	0.1%	5.0%	-3.8	-2.2
O=C(COc1ccccc1Cl)NNC(=O)Cn1[nH]c(=O)c2ccccc2c1=O	2.3%	1.5%	0.1	6.6
CC(C)NC(=O)c1ccccc1N(Cc1ccccc1)S(C)(=O)=O	3.0%	0.2%	-25.0	-75.4*
CCOc1cc(/C=C(\C#N)C(=O)NCC2CCCO2)ccc1OCC(N)=O (centres undefined)	3.8%	-5.2%	-136.1*	-184.8*
CCOC(=O)C1CCN(C(=O)c2ccc3c(=O)n4nc(Nc5ccccc5)sc4nc3c2)CC1	·	·	-2.8	-79.5*
COc1cc(OC)c2c(-c3cccc(/C=C/c4ccc(F)cc4)c3)cc(=O)oc2c1	0.3%	-6.0%	-152.8*	-19.2
c1ccc(OCCOCCN2CCN(C(c3ccccc3)c3ccccc3)CC2)cc1	-0.6%	18.1%	-78.2*	-86.4*
O=C1/C(=C\c2ccccc2)CN(C(=O)CCN2CCCCC2)C/C1=C/c1ccccc1	4.6%	19.3%	-16.7	-75.4*
Cc1ccc(S(=O)(=O)NCC(=O)OC2CCOC2=O)cc1 (centres undefined)	0.4%	-3.0%	-125.8*	-94.9*
CC(C)c1ccc(CN2CCC(n3nccc3NC(=O)C3CCCC3)CC2)cc1	·	·	6.7	-72.2*
COc1ccccc1-n1c(SC(C)C(=O)NCC2CCCO2)nc2cc(Cl)ccc2c1=O (centres undefined)	-1.4%	-23.3%	-16.3	8.8
Cc1c(N(C)C(=O)COc2ccc3ccccc3c2)c(=O)n(-c2ccccc2)n1C	?	3.1%	-0.8	-20.5
Cc1ccc(C(=O)CC(=O)c2ccc(C(C)(C)C)cc2)cc1	0.3%	10.8%	6.7	-102.3*
CC(C)Oc1ccc(CN2CCC(n3nccc3NC(=O)CCc3ccccc3)CC2)cc1	0.0%	-5.9%	-31.7	-105.7*
CN(C)c1ccc(N=Nc2ccccc2C(=O)OCC(=O)N2CCCC2)cc1	?	14.7%	-26.5	-82.6*
CS(=O)(=O)N1CCN(c2ccc(NC(=O)CSc3ccc(Cl)cc3)cc2)CC1	2.0%	-0.8%	7.9	1.3

Source: PubChem BioAssay (National Center for Advancing Translational Sciences (NCATS))
